Data from PubChem BioAssay AID1159580 (chemical genetic matrix, 2015).
In all, about 5,500 compounds went through this assay and about 2,000 (36%) were called active. About 18% were inconclusive and are not listed. No stated cut-off is given here; in the data, active means normalized growth mostly below about 0.91 (no sharp cut-off); inconclusive means no clear call, values can overlap the other calls; inactive means mostly above about 0.92. This is one part of the list.

Experiment: chemical genetic growth profiling, strain panel (AID 1159580);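 further: tested at 20 µM; growth read once vehicle control cultures reached saturation at 30 °C; 1 = growth at the plate median or of vehicle wells; lower values mean less growth of the strain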
Details: growth OD

Measured: normalized growth

CC(=O)NC(C(=O)O)C(C)(C)SN=O (centres undefined)
inactive: S. cerevisiae deletion strains, locus YJR043C, strain POL32, hits give low values 0.995 | S. cerevisiae deletion strains, locus YJR075W, strain HOC1, hits give low values 1.03 | S. cerevisiae deletion strains, locus YKL009W, strain mrt4, hits give low values 0.957 | S. cerevisiae deletion strains, locus YKL068W, hits give low values 0.99 | S. cerevisiae deletion strains, locus YKL085W, strain MDH1 (second series), hits give low values 0.987 | S. cerevisiae deletion strains, locus YKL085W, strain MDH1, hits give low values 0.987 | S. cerevisiae deletion strains, locus YKL160W, strain elf1, hits give low values 0.996 | S. cerevisiae deletion strains, locus YKL190W, strain CNB1, hits give low values 1.01 | S. cerevisiae deletion strains, locus YKR001C, strain vps1, hits give low values 1 | S. cerevisiae deletion strains, locus YKR026C, strain gcn3, hits give low values 0.989 | S. cerevisiae deletion strains, locus YKR091W, strain srl3, hits give low values 0.986 | S. cerevisiae deletion strains, locus YLL001W, strain dnm1, hits give low values 1 | S. cerevisiae deletion strains, locus YLL026W, hits give low values 1 | S. cerevisiae deletion strains, locus YLL041C, strain sdh2, hits give low values 0.99 | S. cerevisiae deletion strains, locus YLR027C, strain aat2, hits give low values 1 | S. cerevisiae deletion strains, locus YLR039C, strain RIC1, hits give low values 1 | S. cerevisiae deletion strains, locus YLR058C, strain SHM2, hits give low values 1.01 | S. cerevisiae deletion strains, locus YLR102C, strain apc9, hits give low values 0.993 | S. cerevisiae deletion strains, locus YLR221C, strain rsa3, hits give low values 1 | S. cerevisiae deletion strains, locus YLR258W, strain gsy2, hits give low values 0.994 | S. cerevisiae deletion strains, locus YLR262C, strain YPT6 (second series), hits give low values 1.02 | S. cerevisiae deletion strains, locus YLR262C, strain YPT6, hits give low values 1.01 | S. cerevisiae deletion strains, locus YLR268W, strain sec22, hits give low values 1 | S. cerevisiae deletion strains, locus YLR320W, strain mms22, hits give low values 0.972 | S. cerevisiae deletion strains, locus YLR330W, strain CHS5, hits give low values 0.994 | S. cerevisiae deletion strains, locus YLR342W, strain FKS1 (second series), hits give low values 1.01 | S. cerevisiae deletion strains, locus YLR342W, strain FKS1, hits give low values 1.01 | S. cerevisiae deletion strains, locus YLR357W, strain rsc2, hits give low values 0.989 | S. cerevisiae deletion strains, locus YLR370C, strain arc18, hits give low values 0.991 | S. cerevisiae deletion strains, locus YLR371W, strain rom2, hits give low values 0.984 | S. cerevisiae deletion strains, locus YLR384C, strain iki3, hits give low values 0.974 | S. cerevisiae deletion strains, locus YLR418C, strain cdc73, hits give low values 1.06 | S. cerevisiae deletion strains, locus YML016C, strain PPZ1, hits give low values 1.01 | S. cerevisiae deletion strains, locus YML032C, strain rad52, hits give low values 0.979 | S. cerevisiae deletion strains, locus YML120C, strain ndi1, hits give low values 1 | S. cerevisiae deletion strains, locus YML124C, strain tub3, hits give low values 0.993 | S. cerevisiae deletion strains, locus YMR058W, strain fet3, hits give low values 0.993 | S. cerevisiae deletion strains, locus YMR078C, strain ctf18, hits give low values 0.982 | S. cerevisiae deletion strains, locus YMR125W, strain sto1, hits give low values 0.98 | S. cerevisiae deletion strains, locus YMR129W, hits give low values 0.993 | S. cerevisiae deletion strains, locus YMR205C, strain PFK2, hits give low values 1.01 | S. cerevisiae deletion strains, locus YMR223W, strain ubp8, hits give low values 0.995 | S. cerevisiae deletion strains, locus YMR231W, strain pep5, hits give low values 0.979 | S. cerevisiae deletion strains, locus YMR263W, strain SAP30, hits give low values 1.03 | S. cerevisiae deletion strains, locus YMR307W, strain GAS1, hits give low values 0.995 | S. cerevisiae deletion strains, locus YNL067W, strain RPL9B, hits give low values 1.02 | S. cerevisiae deletion strains, locus YNL071W, strain lat1, hits give low values 0.989 | S. cerevisiae deletion strains, locus YNL128W, strain TEP1, hits give low values 1.03 | S. cerevisiae deletion strains, locus YNL153C, strain GIM3, hits give low values 1.01 | S. cerevisiae deletion strains, locus YNL209W, strain ssb2, hits give low values 0.993 | S. cerevisiae deletion strains, locus YNL233W, strain BNI4, hits give low values 1.01 | S. cerevisiae deletion strains, locus YNL248C, strain rpa49, hits give low values 0.994 | S. cerevisiae deletion strains, locus YNL250W, strain rad50, hits give low values 0.989 | S. cerevisiae deletion strains, locus YNL271C, strain bni1, hits give low values 1 | S. cerevisiae deletion strains, locus YNL298W, strain CLA4, hits give low values 0.983 | S. cerevisiae deletion strains, locus YNL307C, strain MCK1, hits give low values 1.01 | S. cerevisiae deletion strains, locus YNL322C, strain KRE1 (second series), hits give low values 0.997 | S. cerevisiae deletion strains, locus YNL322C, strain KRE1, hits give low values 1.01 | S. cerevisiae deletion strains, locus YNR049C, strain mso1, hits give low values 0.981 | S. cerevisiae deletion strains, locus YNR052C, strain pop2, hits give low values 0.991 | S. cerevisiae deletion strains, locus YOL006C, strain TOP1, hits give low values 1.09 | S. cerevisiae deletion strains, locus YOL012C, strain htz1 0.758 | S. cerevisiae deletion strains, locus YOL147C, strain pex11, hits give low values 0.995 | S. cerevisiae deletion strains, locus YOR001W, strain rrp6, hits give low values 0.971 | S. cerevisiae deletion strains, locus YOR061W, strain CKA2, hits give low values 1.01 | S. cerevisiae deletion strains, locus YOR069W, strain VPS5, hits give low values 1 | S. cerevisiae deletion strains, locus YOR070C, strain gyp1, hits give low values 0.979 | S. cerevisiae deletion strains, locus YOR080W, strain dia2, hits give low values 0.994 | S. cerevisiae deletion strains, locus YOR083W, strain WHI5, hits give low values 1 | S. cerevisiae deletion strains, locus YOR106W, strain vam3, hits give low values 0.999 | S. cerevisiae deletion strains, locus YOR136W, strain idh2, hits give low values 0.984 | S. cerevisiae deletion strains, locus YOR144C, strain elg1, hits give low values 0.989 | S. cerevisiae deletion strains, locus YOR184W, strain ser1, hits give low values 0.978 | S. cerevisiae deletion strains, locus YOR265W, strain rbl2, hits give low values 0.991 | S. cerevisiae deletion strains, locus YOR270C, strain vph1, hits give low values 0.982 | S. cerevisiae deletion strains, locus YOR290C, strain snf2, hits give low values 0.981 | S. cerevisiae deletion strains, locus YOR316C, strain cot1, hits give low values 0.989 | S. cerevisiae deletion strains, locus YPL051W, strain arl3, hits give low values 0.987 | S. cerevisiae deletion strains, locus YPL055C, strain LGE1, hits give low values 1.04 | S. cerevisiae deletion strains, locus YPL078C, strain atp4, hits give low values 0.988 | S. cerevisiae deletion strains, locus YPL106C, strain sse1, hits give low values 0.97 | S. cerevisiae deletion strains, locus YPL240C, strain hsp82, hits give low values 0.999 | S. cerevisiae deletion strains, locus YPL241C, strain CIN2, hits give low values 1.01 | S. cerevisiae deletion strains, locus YPR119W, strain clb2, hits give low values 0.998 | S. cerevisiae deletion strains, locus YPR141C, strain kar3, hits give low values 0.995 | S. cerevisiae deletion strains, locus YPR163C, strain tif3, hits give low values 0.986 | S. cerevisiae deletion strains, locus YPR167C, strain met16, hits give low values 1 | S. cerevisiae deletion strains, strain wtn01, hits give low values 1.01 | S. cerevisiae strains, strain wild type, hits give low values 0.999
